Results published in article PMC11006913.

Each sequence was assayed against T1, NKX2-4 (Homo sapiens, UniProt Q9H2Z4 175-261, T231S) (assay: PBM; 200 nM protein, PBS). Conditions: dsDNA, one strand shown.
T1 sequence: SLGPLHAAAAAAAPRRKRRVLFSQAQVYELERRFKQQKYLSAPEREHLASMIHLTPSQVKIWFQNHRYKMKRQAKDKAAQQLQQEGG

Sequence | binding signal
AACGCTGG | 9.71 upbm affinity estimate (log intensity, higher = more binding, comparable within an allelic series)
CCCTGCAG | 9.92 upbm affinity estimate (log intensity, higher = more binding, comparable within an allelic series)
CTCTTGAA | 12.8 upbm affinity estimate (log intensity, higher = more binding, comparable within an allelic series)
GCCCTTAA | 12.3 upbm affinity estimate (log intensity, higher = more binding, comparable within an allelic series)
ACCTGCAG | 9.82 upbm affinity estimate (log intensity, higher = more binding, comparable within an allelic series)
CGGTCGTA | 9.64 upbm affinity estimate (log intensity, higher = more binding, comparable within an allelic series)
CGTTTGGC | 9.4 upbm affinity estimate (log intensity, higher = more binding, comparable within an allelic series)
CTACTCAA | 12.5 upbm affinity estimate (log intensity, higher = more binding, comparable within an allelic series)
CCGCCATA | 9.79 upbm affinity estimate (log intensity, higher = more binding, comparable within an allelic series)
ATGTCCGG | 9.43 upbm affinity estimate (log intensity, higher = more binding, comparable within an allelic series)
AGTGGTTC | 12 upbm affinity estimate (log intensity, higher = more binding, comparable within an allelic series)
AACGCCAG | 9.82 upbm affinity estimate (log intensity, higher = more binding, comparable within an allelic series)
CCGCTACC | 9.7 upbm affinity estimate (log intensity, higher = more binding, comparable within an allelic series)
CACTCGAG | 12.8 upbm affinity estimate (log intensity, higher = more binding, comparable within an allelic series)
ACGTACTC | 12 upbm affinity estimate (log intensity, higher = more binding, comparable within an allelic series)
AGTACTCA | 12.9 upbm affinity estimate (log intensity, higher = more binding, comparable within an allelic series)
CCCGGCCC | 9.78 upbm affinity estimate (log intensity, higher = more binding, comparable within an allelic series)
AGTGCTTA | 12.2 upbm affinity estimate (log intensity, higher = more binding, comparable within an allelic series)
AAAGCACT | 11.9 upbm affinity estimate (log intensity, higher = more binding, comparable within an allelic series)
GGTCGCCA | 9.67 upbm affinity estimate (log intensity, higher = more binding, comparable within an allelic series)

Sequence | binding signal
ATTCTTGA | 11.7 upbm affinity estimate (log intensity, higher = more binding, comparable within an allelic series)
AGCTCGCG | 9.58 upbm affinity estimate (log intensity, higher = more binding, comparable within an allelic series)
CTTGAGGA | 12.3 upbm affinity estimate (log intensity, higher = more binding, comparable within an allelic series)
GTCCCACA | 9.69 upbm affinity estimate (log intensity, higher = more binding, comparable within an allelic series)
ATCGGAGC | 9.93 upbm affinity estimate (log intensity, higher = more binding, comparable within an allelic series)
CGATCGCA | 9.92 upbm affinity estimate (log intensity, higher = more binding, comparable within an allelic series)
CAGTGCGC | 9.8 upbm affinity estimate (log intensity, higher = more binding, comparable within an allelic series)
CTTCTCAA | 11.9 upbm affinity estimate (log intensity, higher = more binding, comparable within an allelic series)
GCACTCGA | 13 upbm affinity estimate (log intensity, higher = more binding, comparable within an allelic series)
AGGCGGGC | 8.97 upbm affinity estimate (log intensity, higher = more binding, comparable within an allelic series)
GCGAGCCA | 9.69 upbm affinity estimate (log intensity, higher = more binding, comparable within an allelic series)
CGCCCTGA | 9.84 upbm affinity estimate (log intensity, higher = more binding, comparable within an allelic series)
CCCGCAGG | 8.81 upbm affinity estimate (log intensity, higher = more binding, comparable within an allelic series)
CCAGAGAC | 9.67 upbm affinity estimate (log intensity, higher = more binding, comparable within an allelic series)
ACGCAGTG | 9.67 upbm affinity estimate (log intensity, higher = more binding, comparable within an allelic series)
CCGGTCGC | 9.41 upbm affinity estimate (log intensity, higher = more binding, comparable within an allelic series)
CATCGCGA | 9.66 upbm affinity estimate (log intensity, higher = more binding, comparable within an allelic series)
GTCAAGGA | 11.9 upbm affinity estimate (log intensity, higher = more binding, comparable within an allelic series)
GATCGGCC | 9.89 upbm affinity estimate (log intensity, higher = more binding, comparable within an allelic series)
